These results are taken from PubChem BioAssay AID651699 (Sanford-Burnham Center for Chemical Genomics, 2012).

About 2,100 (0.58%) of roughly 360,000 compounds were called active. This is one part of a sample in which actives are shown more often than they occur. Cut-off read from the data, not from the text of the source: active = inhibition above about 36%; inactive = the rest.

The experiment deals with NEDD8-conjugating enzyme Ubc12 (Homo sapiens) + NEDD8-activating enzyme E1 regulatory subunit (Homo sapiens) (UniProt P61081+Q13564). As to the kind of experiment: NEDD8 transfer onto cullin, blockade – biochemical, TR-FRET, uHTS, NAE and Ubc12, primary screen (AID 651699). As to conditions: TR-FRET cullin neddylation, at 25 µM, hits give high values.
NEDD8-conjugating enzyme Ubc12 (Homo sapiens) + NEDD8-activating enzyme E1 regulatory subunit (Homo sapiens), sequence (P61081 whole entry, looked up): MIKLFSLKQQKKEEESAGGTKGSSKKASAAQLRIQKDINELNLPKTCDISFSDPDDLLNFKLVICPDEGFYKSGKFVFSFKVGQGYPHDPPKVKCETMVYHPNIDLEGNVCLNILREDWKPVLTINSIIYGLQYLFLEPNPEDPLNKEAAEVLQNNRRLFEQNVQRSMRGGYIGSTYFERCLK
NEDD8-conjugating enzyme Ubc12 (Homo sapiens) + NEDD8-activating enzyme E1 regulatory subunit (Homo sapiens), sequence (Q13564 whole entry, looked up): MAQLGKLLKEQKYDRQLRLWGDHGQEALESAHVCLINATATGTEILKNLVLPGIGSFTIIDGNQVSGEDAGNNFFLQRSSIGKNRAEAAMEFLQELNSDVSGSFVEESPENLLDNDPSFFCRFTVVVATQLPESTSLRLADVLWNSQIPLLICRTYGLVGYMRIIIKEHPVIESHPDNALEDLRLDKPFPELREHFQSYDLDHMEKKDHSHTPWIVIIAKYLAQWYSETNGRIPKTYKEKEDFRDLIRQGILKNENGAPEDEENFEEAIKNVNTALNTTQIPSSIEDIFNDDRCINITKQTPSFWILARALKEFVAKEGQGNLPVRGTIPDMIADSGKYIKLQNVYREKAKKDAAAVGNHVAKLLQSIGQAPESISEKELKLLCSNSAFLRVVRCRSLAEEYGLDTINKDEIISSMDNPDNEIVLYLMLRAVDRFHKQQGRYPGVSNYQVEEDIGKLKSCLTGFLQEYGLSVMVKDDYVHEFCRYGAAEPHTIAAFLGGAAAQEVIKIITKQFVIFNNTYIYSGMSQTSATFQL
Take `CC(=O)NNC(=O)c1csc(Cc2c(Cl)sc3ccc(Cl)cc23)n1`: the inhibition (usually the relative decrease from the control value, in per cent) was 45.8% (active).
The result for `O=C(O)CCc1nc2cc(Cl)ccc2n(Cc2ccccc2)c1=O` reads 9.12% (inactive); that for `Cc1nc2ccc(S(=O)(=O)NCC(=O)O)cc2s1`, 7.99% (inactive); that for `CC(Oc1ccccc1[N+](=O)[O-])C(=O)N/N=C/c1ccoc1` (centres undefined), -9.94% (inactive).
With `Cc1ccc(O)c(/C=N/NC(=O)COc2ccc3c(C)cc(=O)oc3c2)c1`, the inhibition is 17% (inactive).
Turning to `COc1ccc(C2CC(c3cccs3)=NN2C(=O)CSc2nnc(N)s2)cc1OC` (centres undefined), the inhibition is -4.71% (inactive).
Turning to `O=S(=O)(c1cccc(Cn2nnc(-c3ccc(F)cc3)n2)c1)N1CCOCC1`, the inhibition was -1.01% (inactive).
The result for `COCCn1c(Cc2cccn2C)nnc1SCC(=O)Nc1nccs1` reads -1.55% (inactive); that for `CCC(C)c1ccc(NC(=O)COC(=O)C2CCCC2)cc1` (centres undefined), -5.48% (inactive); that for `O=C1Nc2ccc([N+](=O)[O-])cc2C1=Nc1cccc(CO)c1`, -19.4% (inactive).
Take `O=c1cc(CN2CCCCCCC2)c2c(ccc3ccccc32)o1`: the inhibition is 47.4% (active).
`COC(=O)C1(C(=O)OC)C[C@H](c2ccccc2)N(Cc2ccccc2OC)[C@@H]1c1ccccc1`: the inhibition is -0.75% (inactive).
In the case of `COc1ccccc1N1CCN(C(=O)c2ccc(NC3=NC4CS(=O)(=O)CC4S3)cc2)CC1` (centres undefined) it was 0.72% (inactive); in that of `COc1ccc(C2c3[nH]c4ccccc4c3CCN2CCCn2cccn2)cc1C` (centres undefined), 49.4% (active); in that of `NC(=O)C1CCN(C(=O)/C(=C/c2ccco2)NC(=O)c2ccccc2)CC1`, 2.01% (inactive).
Turning to `N/C(Cc1ccc([N+](=O)[O-])cc1)=N\OC(=O)C1CCCCC1`, the inhibition is -35.6% (inactive).
Take `NC(=O)Cn1c(=O)oc2ccccc21`: the inhibition was 4.87% (inactive).
Take `CC(=O)Nc1cc(-c2ccc(N3CCN(C)CC3)cc2)cn2c(-c3ccc(F)cc3)cnc12`: the inhibition is 42.2% (active).
Turning to `CCOc1ccc2[nH]c(=O)c(CN(Cc3nnnn3Cc3ccccc3)CC3CCCO3)cc2c1` (centres undefined), the inhibition is 48% (active).
In the case of `O=C(Nc1ccc(-c2cscn2)cc1)C1CCCN(Cc2ccc(CO)o2)C1` (centres undefined), the inhibition was 5.08% (inactive).
`COc1ccc2[nH]c(=O)c(CN(CC3CCCO3)C(=O)Nc3ccccc3)cc2c1` (centres undefined): the inhibition is 21.1% (inactive).
In the case of `O=C(CCN1C(=O)c2ccccc2C1=O)C1=NN[C@@H]2C(=O)N(c3ccc(F)cc3)C(=O)[C@H]12` it was -15% (inactive).
In the case of `CCOc1cc(C(=O)Nc2ccc(S(=O)(=O)Nc3cnc4ccccc4n3)cc2)cc(OCC)c1OCC` it was 6.73% (inactive); in that of `COc1cc2ccccc2cc1C(=O)Nc1ccncc1`, 42.2% (active).
In the case of `COc1cc(C2NC(=O)NC(c3ccccc3)=C2C(C)=O)c(Br)cc1OCC(N)=O` (centres undefined) it was 9.92% (inactive); in that of `COc1cc(C2C(C(=O)c3cccs3)=C(O)C(=O)N2CCN2CCOCC2)ccc1OCCC(C)C` (centres undefined), -13.5% (inactive); in that of `CC(C)C1N=C2c3ccccc3N=C(SCC(=O)c3ccc(O)c(O)c3)N2C1=O` (centres undefined), -18.8% (inactive).
For the compound `O=C(N/N=C/c1ccsc1)c1cc(O)cc(O)c1`, the inhibition is -1.8% (inactive).
In the case of `O=C(Nc1c(Br)cc2c(c1Br)Cc1ccccc1-2)C(F)(F)F` it was -31.9% (inactive); in that of `O=C(c1cc(-c2ccco2)nc2ccccc12)N(Cc1nnc(-c2ccc(Cl)cc2)o1)C1CC1`, 38.9% (active).
Consider `CCOC(=O)c1cnc(SCC(=O)Nc2cccc(OC)c2)nc1N`, for which the inhibition is -0.72% (inactive).
The result for `COc1cccc(/C=C/C(=O)OCC(=O)N2CCCc3ccccc32)c1` reads 40.6% (active).
Turning to `COc1ccc(C2C(C(C)=O)=C(O)C(=O)N2CCc2c[nH]c3ccccc23)cc1` (centres undefined), the inhibition is -15.3% (inactive).
In the case of `COc1ccc(C(=O)NC(C)c2nccs2)cc1OC1CCN(C(C)C)CC1` (centres undefined) it was -0.68% (inactive); in that of `CCCCN(C=O)c1c(CC)nc2c(OCc3ccccc3C(=O)OC)cccn12`, 8.99% (inactive).
The result for `Cc1ccc2nsnc2c1NC(=O)c1ccccc1[N+](=O)[O-]` reads -26.4% (inactive).
In the case of `COc1cccc(/C=N/Nc2cc(C)nc(-c3ccccc3O)n2)c1O` it was 40.2% (active); in that of `Cc1cc(=O)[nH]c(SCc2ccc(Cl)cc2)n1`, -1.58% (inactive).
`C=CCN1C(=O)C(O)(CC(=O)c2ccccn2)c2ccccc21` (centres undefined): the inhibition was 1.24% (inactive).
As for `CCOCCCNC(=O)C(NC(=O)CNC(=O)c1ccccc1)c1ccc(C)cc1` (centres undefined), the inhibition was 2.03% (inactive).
Regarding `O=C(NCc1cccc(Cl)c1)C1=CC=CN2CCS(=O)(=O)N=C12`, the inhibition was 33% (active).
For the compound `CC(C)c1cc(C(=O)N/N=C/c2ccoc2)c(O)c(C(C)C)c1`, the inhibition is 49.1% (active).
For the compound `NC(=O)CN1CCCC1c1ccc2c(c1)OCCO2` (centres undefined), the inhibition was 0.21% (inactive).
In the case of `O=C(NNC(=O)C1CCC1)c1ccccc1` it was -19.3% (inactive).
`CCOc1ccc(/C=N/NC(=O)C(C)Sc2ccccn2)cc1OCC` (centres undefined): the inhibition is -5.74% (inactive).
Turning to `CCSC1=NCCN1S(=O)(=O)c1ccc(F)cc1`, the inhibition is 8.82% (inactive).
The result for `COc1ccc(Br)cc1/C=N/Nc1ccc(Cl)c(C(=O)O)c1` reads 45.1% (active); that for `O=c1cc(CN2CCN(c3cccc(Cl)c3)CC2)c2cc3c(cc2o1)CCCC3`, -45.2% (inactive); that for `COCCNC(=O)CN(Cc1ccco1)C(=O)CCC(=O)Nc1nccs1`, 0.84% (inactive).
`O=[N+]([O-])c1ccc2c(c1)C(O)n1nc(-c3ccccc3)nc1S2` (centres undefined): the inhibition is -7.67% (inactive).
In the case of `COc1cccc(/C=C/C(=O)OCC(=O)N2CCN(c3ccccc3)CC2)c1` it was 31.1% (inactive); in that of `COCc1ccc(C(=O)N2CCc3c([nH]c4ccccc34)C2c2ccccn2)s1` (centres undefined), -1.93% (inactive).
For `CC(C)NC(=S)Nc1cccc2cnccc12`, the inhibition was 0.89% (inactive).
The result for `C/C(=N\Nc1nc(N2CCOCC2)nc(N2CCOCC2)n1)c1ccc([N+](=O)[O-])cc1` reads -9.47% (inactive).
